PubChem BioAssay AID1850 (Southern Research Specialized Biocontainment Screening …, 2009)
Where “and” joins values, the source holds several entries; their conditions need not be identical. Equal entries are not always repeated. About 1,000 (0.32%) of roughly 310,000 compounds were called active. These entries were drawn from the full list. Results with a measured potency or affinity are listed apart. Unmarked numbers belong to inactive results. How the calls were made is not given here.

Assay: PhoP regulon inhibitors, Salmonella typhi PhoP promoter GFP reporter, confirmatory (AID 1850);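 further: 0% = induced wells with vehicle and 100% = uninduced wells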
Conditions: fluorescence, 4 h, at 50 µM, hits give high values

Compound | inhibition
Clc1ccc(COC(Cn2ccnc2)c2ccc(Cl)cc2Cl)cc1 (centres undefined) | -0.54%
Clc1ccc(COC(Cn2ccnc2)c2ccc(Cl)cc2Cl)c(Cl)c1 (centres undefined) | -1.14% and 1.85%
Cn1ccsc1=NC(=O)c1ccc(S(=O)(=O)C(F)F)cc1 | 2.31%
CCOc1ccccc1-c1nc(-c2ccc(NC(=O)Cc3ccccc3OC)cc2)no1 | 1.73% and -10.4%
O=C(Cn1c[n+](CC(=O)c2ccc([N+](=O)[O-])cc2)cn1)c1ccc([N+](=O)[O-])cc1 | 7.72% and 18.6%
C[n+]1ccn(CC(=O)c2ccc(Cl)cc2)c1 | -7.58%
O=C(Cn1cc[n+](CC(=O)c2ccccc2)c1)c1ccccc1 | 18.8%
O=C(C[n+]1ccn(-c2ccccc2)c1)c1ccc([N+](=O)[O-])cc1 | 4.4%
O=c1c(/C=N\NS(=O)(=O)c2ccccc2)coc2ccc(Cl)cc12 | -7.39%
C/C(=C\c1ccccc1)CN1CCN(C(C)C)C(CCO)C1 (centres undefined) | -0.3%
CC1=CC(c2ccccc2)n2ncnc2N1 (centres undefined) | 3.87%
COC/C=C/C1=CC2=CC(=O)C(C)(OC(=O)c3cnc4ccccc4n3)C(=O)C2=CN1CCc1ccccn1 (centres undefined) | 0.66%
CCN(CCNCC(O)COCc1ccc(Cl)cc1)c1cccc(C)c1 (centres undefined) | -1.24%
CC(C)c1ccccc1OCC(O)CN(CC(O)COc1cccc2ccccc12)C(C)C (centres undefined) | -6.27%
Cc1c(Cl)cccc1NC(CC(=O)c1ccccc1)C(=O)OCC(=O)c1cccs1 (centres undefined) | -2.54%
Cc1cccc(NC(=O)Nc2ccc(S(N)(=O)=O)cc2)c1 | -0.31%
Cc1ccc(S(=O)(=O)NNC(=O)C(=O)NNS(=O)(=O)c2ccc(C)cc2)cc1 | -7.52%
Cc1ccc(S(=O)(=O)NNC2=NS(=O)(=O)c3ccccc32)c(C)c1 | 0.74%
Cc1ccc(S(=O)(=O)NNC(=O)Nc2cccc(F)c2)c(C)c1 | -7.92%
CC(=O)Nc1ccc(S(=O)(=O)NNC(=O)COc2cccc(C)c2)cc1 | 9.44%
Cc1ccc(S(=O)(=O)NNc2ccccc2)cc1 | 32.1%
CCOC(=O)N1CCN(Cc2nc3cc(NC(=O)c4cccs4)ccc3n2C)CC1 | -16.8%
COc1cc(CNn2cn[nH]c2=S)ccc1OCC(=O)NC(C)(C)C | -5.11%
CC(=O)N1CN2CN(C(C)=O)CC(C(=O)c3ccc([N+](=O)[O-])cc3)(C2)C1 | 5.88%
